# Source: PubChem (National Center for Advancing Translational Sciences (NCATS))
# HepG2 viability: qHTS for Inhibitors of TGF-b: Cytotox Counterscreen; HepG2 CAGA-GFP viability, ATP luminescence, 18 h; Potency, µM (doses to about 46.1 µM), for inactives: top-dose activity change, negative = cytotoxicity, hits mostly cytotoxic; 410,000 compounds, 0.76% hits
#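 HepG2 CAGA-GFP cells (1000/well, DMEM with 1% FBS) received compound, then TGF-beta at 500 pg/mL final, and were incubated 18 hours at 37 degrees C. Viability was read by CellTiter-Glo luminescence. Media-only wells were set as complete cell-killing and DMSO as no toxicity.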
# S2 tox: Viability Counterscreen for Primary qHTS for Inhibitors of ATXN expression; S2 cells (HEK-293 line with an ATXN2-luciferase reporter) viability, CellTiter-Fluor protease fluorescence, 24 h; Potency, µM (doses to about 56.7 µM), hits mostly cytotoxic; 400,000 compounds, 0.49% hits; AID 651635, 2014; also: nearly all actives have a fitted effect of over 40% in size
# HttQ103 aggreg: qHTS Multiplex Assay to Identify Dual Action Probes in a Cell Model of Huntington: Aggregate Formation (GFP); PC12 HttQ103-GFP aggregates, Acumen cytometry, 40 h; 220,000 compounds, 1.1% hits; Potency, µM (highest dose often 46.1 µM), for the others: at the top dose activity change, negative = inhibition, usual class: inhibitors; AID 1688, 2009; also: % is scaled to controls: 0 for no effect and ±100 for the full control effect; nearly all actives have a fitted effect of over 60% in size
#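 Compounds (qHTS titration) were added to PC12 cells expressing an ecdysone-driven HTT exon 1 Q103–GFP fusion after induction with 100 nM tebufenozide. Aggregate formation was measured as GFP objects in cell lysates.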
# HTT cytoprotect: qHTS Multiplex Assay to Identify Dual Action Probes in a Cell Model of Huntington: Cytoprotection (ATP). PC12 HTT-Q103 induced, cytoprotection, ATP luminescence, 40 h. Potency, µM (top dose mostly 56.4 µM), for the others: cytoprotection (ATP increase), hits mostly activators. 230,000 compounds, 0.14% hits. AID 1471, 2008; also: % of control where 0% means no effect; nearly all actives have a fitted effect of over 45% in size
#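 Compounds were screened for protection of PC12 cells against cell death after tebufenozide induction (100 nM final) of mutant Huntingtin exon 1 (Q103) fused to GFP.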
# TGFb inhibitor: qHTS for Inhibitors of TGF-b | Potency, µM (titrated, usually from 46.1 µM), for inactives: at the highest dose activity, negative = inhibition, usual class: inhibitors | HepG2 CAGA-GFP TGF-b/SMAD3 reporter, GFP fluorescence, 18 h; TGF-beta stimulated, 500 pg/mL final | AID 588855, 2011 | 410,000 compounds, 1.2% hits; also: % is scaled to controls: 0 for no effect and ±100 for the full control effect; nearly all actives have a fitted effect of over 65% in size
#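 HEPG2 CAGA-GFP reporter cells (1000/well, DMEM with 1% FBS) received compounds, then recombinant TGF-beta at 500 pg/mL final for 18 hours at 37 degrees C. Per-cell GFP summed per well was normalised to unstimulated and stimulated DMSO controls before curve fitting.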
# ATXN2 expr inh: Primary qHTS for Inhibitors of ATXN expression | HEK-293 ATXN2-luciferase reporter, luminescence, 24 h | Potency, µM (highest dose often 57 µM), without a hit: at the top dose activity change, negative = inhibition, most hits filed as inhibitors | 360,000 compounds, 0.72% hits | AID 1745845, 2022; also: % is scaled to controls: 0 for no effect and ±100 for the full control effect; nearly all actives have a fitted effect of over 55% in size
#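 ATXN2-luciferase reporter cells (luciferase flanked by upstream and downstream ATXN2 gene portions) were treated 24 h at 37 °C with compounds at up to 57 uM. SteadyGlo luminescence gave expression; GF-AFC fluorescence gave viability.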
# * hit, by the source's call; i = inactive; ? = inconclusive; . = not tested or not shown; [ ] = another dose, or the depositor's remark. This is a sample that favours compounds with a hit; in the whole collection about 2.8% have one here. Calls follow the shape of the dose curve; as a rule, active = well fitted curve in the direction sought with a large enough effect; inconclusive = small, poorly fitted or top-dose-only effect, or another doubt; inactive = no such curve, though single readings can be large; an effect the other way counts as inactive or inconclusive. Potency is read from the fitted curve at half-maximal effect.
SMILES,HepG2 viability,S2 tox,HttQ103 aggreg,HTT cytoprotect,TGFb inhibitor,ATXN2 expr inh
COc1ccccc1-c1c(C)nn2c(N3CCCCCC3)cc(C)nc12,-41%,?,?,-12%,11µM*,?
COc1ccc(/C=C/c2ccnc3ccccc23)c(OC)c1,-15%,.,.,.,?,.
CC(C)c1c(C(=O)N2CCCCC2c2cccnc2)cnn1-c1nccc(-c2cccs2)n1 (stereo unspecified),.,i,.,.,.,.
CCC(C)[C@@H](NC(=O)OC(C)(C)C)c1nnc(S(=O)(=O)Cc2cccc(C)c2)o1 (stereo partly specified),-101%,.,?,-142%,8.9µM*,?
C[C@@H]1CN(Cc2ccc(F)cc2)[C@@H](C)CN1C(=O)c1cc2c(C(=O)C(=O)N(C)C)cn(C)c2cc1Cl,.,.,.,.,.,-17%
Cc1ccc2c(CNCc3ccc(C)o3)c(C(=O)O)n(Cc3ccc(F)cc3)c2c1,-45%,.,.,.,-29%,?
CNC(=O)[C@@H]1O[C@@H](n2cnc3c(NCc4cccc(I)c4)ncnc32)[C@H](O)[C@@H]1O,.,.,.,-3%[1.9 µM],.,.
CN(C)CCCN(C(=O)c1cc2cc([N+](=O)[O-])ccc2s1)c1nc2cc3c(cc2s1)OCCO3,-98%,20µM*,.,.,?,?
COc1ccc(CCNC(=O)c2cnn3c2NC(=C2CC2)C=C3C(F)F)cc1OC,-49%,.,.,.,20%,.
CN(C)Cc1c(O)ccc2oc(Cc3ccccc3)cc12,-26%,i,4.5µM*,-37%[10 µM],0%,-6%
CC[C@H](C)[C@@H](NC(=O)O[C@@H]1C(=O)c2ccc(OC)cc2O[C@H]1c1cccc(C(F)(F)F)c1)C(=O)OC,.,.,.,12%,.,.
COc1cc(OC)cc(C2=Cc3ccc(OC)cc3C(CC(C)=O)N2c2ccc(C#CC3(O)CCCCC3)cc2)c1 (stereo unspecified),.,?,.,.,.,-27%
CCCCOC(=O)c1c(C)oc2ccc(NS(=O)(=O)c3ccc4c5c(cccc35)C(=O)N4)cc12,-18%,i,?,1%,14µM*,?
CC1(C)C(=O)Nc2ccccc2N1C(=O)Cn1ncc(Cl)c(Cl)c1=O,-22%,20µM*,13%[9.22 µM],-17%[10 µM],-10%,.
O=C(CSc1nnc(Cn2nnc3ccccc32)o1)N(Cc1ccc(Cl)cc1)c1ccccc1,17%,i,7.1µM*,-13%,0%,-34%
Fc1ccccc1-c1csc(=Nc2cccnc2)n1CCCn1ccnc1,-10%,?,35µM*,3%[10 µM],?,0%
COC(=O)c1cc(CNC(=O)c2cccc(N(C)C)c2)cc(NC(=O)c2ccccc2Cl)c1,.,i,.,.,.,.
COc1ccc(NS(=O)(=O)c2cccc3cccnc23)cc1,-16%,i,13µM*,-20%[10 µM],-18%,-8%
CC(=O)NC(c1cc(Cl)c2ccccc2c1O)C(C)C (stereo unspecified),-15%,i,.,.,-12%,-27%
O=C(Cc1cccs1)Nc1nc2c(s1)CCCC2,-27%,i,3.2µM*,-28%[0.074 µM],19%,79%
COc1cccc(NC(=O)/C(C#N)=C\c2cn(Cc3ccc(Cl)cc3)c3ccccc23)c1,-11%,i,.,.,11µM*,7%
O=C(CSc1n[nH]c(-c2ccccc2)n1)Nc1ncccn1,5%,i,2%[9.22 µM],-14%,-16%,-8%[11.3 µM]
